This note sets out measurements from the supplement of paper PMC6089552.

This assay has as its system A673/TR/shEF. Kind of assay: cell viability (LOESS-normalised, relative to median of negative controls) (log2 ratio); higher = more viable cells (less compound effect), active = hit call of the paper (over 3 MAD below the median). The settings on record: treatment time: 72 h. The method in brief:
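For three days, A673/TR/shEF Ewing sarcoma cells in 384-well plates (1,500 per well) were treated with library compounds at two or more concentrations or with DMSO controls, after doxycycline had been added or withheld 24 h beforehand to induce EWS-FLI1 shRNA knockdown. Viability was read by CellTiter-Glo luminescence on an Envision reader. The data were LOESS-corrected per plate, divided by the median of negative controls and log2-transformed.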

Where [1] appears, read: 0.103 µM, library screen: screen3, EWS-FLI1 expression: high (no doxycycline).
Setting [2] is: 0.103 µM, library screen: screen3, EWS-FLI1 expression: low (doxycycline-induced shRNA knockdown).
Setting [3] is: 0.308 µM, library screen: screen3, EWS-FLI1 expression: high (no doxycycline).
The mark [4] stands for this setting: 0.308 µM, library screen: screen3, EWS-FLI1 expression: low (doxycycline-induced shRNA knockdown).
[5] abbreviates: 0.926 µM, library screen: screen3, EWS-FLI1 expression: high (no doxycycline).
[6] abbreviates: 0.926 µM, library screen: screen3, EWS-FLI1 expression: low (doxycycline-induced shRNA knockdown).
The mark [7] stands for this setting: 2.8 µM, library screen: screen3, EWS-FLI1 expression: high (no doxycycline).
The mark [8] stands for this setting: 2.8 µM, library screen: screen3, EWS-FLI1 expression: low (doxycycline-induced shRNA knockdown).
Setting [9] is: 8.3 µM, library screen: screen3, EWS-FLI1 expression: high (no doxycycline).
The mark [10] stands for this setting: 8.3 µM, library screen: screen3, EWS-FLI1 expression: low (doxycycline-induced shRNA knockdown).
Setting [11] is: 25 µM, library screen: screen3, EWS-FLI1 expression: high (no doxycycline).
[12] abbreviates: 25 µM, library screen: screen3, EWS-FLI1 expression: low (doxycycline-induced shRNA knockdown).
Setting [13] is: 0.25 µM, library screen: screen1, EWS-FLI1 expression: high (no doxycycline).
Setting [14] is: 0.25 µM, library screen: screen1, EWS-FLI1 expression: low (doxycycline-induced shRNA knockdown).
The mark [15] stands for this setting: 2.5 µM, library screen: screen1, EWS-FLI1 expression: high (no doxycycline).
The mark [16] stands for this setting: 2.5 µM, library screen: screen1, EWS-FLI1 expression: low (doxycycline-induced shRNA knockdown).
The mark [17] stands for this setting: 0.25 µM, library screen: screen2, EWS-FLI1 expression: high (no doxycycline).
The mark [18] stands for this setting: 0.25 µM, library screen: screen2, EWS-FLI1 expression: low (doxycycline-induced shRNA knockdown).
Where [19] appears, read: 2.5 µM, library screen: screen2, EWS-FLI1 expression: high (no doxycycline).
[20] abbreviates: 2.5 µM, library screen: screen2, EWS-FLI1 expression: low (doxycycline-induced shRNA knockdown).

In all, about 3,200 compounds went through this assay and about 300 (9.4%) showed activity. The sample holds actives, similar compounds and a random draw of the others, so the mix is not that of the screen. A number with no mark means an inactive call.

In the case of `C[N+]1(C)C2CC(OC(=O)C(O)(c3cccs3)c3cccs3)CC1C1OC12` (stereo not given), the “cell viability (log2)” value is, setting by setting: under setting [1], 0.0262; under setting [2], 0.0758; under setting [3], 0.0294; under setting [4], 0.0213; under setting [5], -0.023; under setting [6], 0.0295. The “cell viability (log2)” value is 0.0205 under setting [7]; 0.0567 under setting [8]; 0.0784 under setting [9]; 0.0507 under setting [10]; 0.1 under setting [11]; 0.116 under setting [12].
In the case of `COC(=O)C(C(C)=O)C(C)=O`, the “cell viability (log2)” value by setting is: under setting [13], 0.0323; under setting [14], 0.0334; under setting [15], 0.0258; under setting [16], 0.125.
For `CC(/C=C/C=C(\C)c1cc(C(C)(C)C)cc(C(C)(C)C)c1)=C\C(=O)O`, the “cell viability (log2)” value reads like this: under setting [17], 0.134; under setting [18], 0.0751; under setting [19], 0.0952; under setting [20], 0.134.
In the case of `C=CCNC(=O)c1ccc(CN(c2cccc(Cl)c2)S(C)(=O)=O)cc1`, the “cell viability (log2)” value under setting [13] is 0.0663, the “cell viability (log2)” value under setting [14] was 0.0926, the “cell viability (log2)” value under setting [15] is 0.107 and the “cell viability (log2)” value under setting [16] is 0.133.
For the molecule `C[N+](C)(C)CCC(=O)c1cccc2ccccc12`, the “cell viability (log2)” value is, setting by setting: under setting [17], -0.0772 (active); under setting [18], 0.0591; under setting [19], -0.524 (active); under setting [20], -0.0126.
For the molecule `NCCC(=O)c1ccccc1N`, the “cell viability (log2)” value runs as follows: under setting [13], 0.0986; under setting [14], 0.0335; under setting [15], 0.167; under setting [16], 0.184.
For `O=C(O)c1c2ccccc2cc2ccccc12` the same measures were 0.0833, 0.174, 0.112 and 0.125.
For `COC(=O)C[C@H]1C(C)(C)C(OC(C)=O)[C@]2(O)C=C3C(CC[C@]4(C)C3CC(=O)O[C@H]4c3ccoc3)C1(C)C2=O` (stereo not given in full) the same measures were 0.102, 0.114, 0.0649 and 0.0874.
As for `COc1nc(N)nc2c1ncn2[C@@H]1O[C@H](CO)[C@@H](O)[C@@H]1O`, the “cell viability (log2)” value is, setting by setting: under setting [1], -0.0331; under setting [2], 0.0967; under setting [3], 0.111; under setting [4], 0.1; under setting [5], 0.0614; under setting [6], 0.133. Moreover, the “cell viability (log2)” value runs as follows: under setting [7], 0.0686; under setting [8], 0.0525; under setting [9], 0.0218; under setting [10], 0.0206; under setting [11], 0.0232; under setting [12], 0.121.
As for `COc1ccc(C[C@@H](N)C(=O)N[C@H]2[C@@H](O)[C@H](n3cnc4c(N(C)C)ncnc43)O[C@@H]2CO)cc1`, the “cell viability (log2)” value under setting [13] was 0.0185, the “cell viability (log2)” value under setting [14] was -0.00341, the “cell viability (log2)” value under setting [15] is -1.82 (active) and the “cell viability (log2)” value under setting [16] was -2 (active).
With `C[C@H](Cc1ccccc1)Nc1ncnc2c1ncn2[C@@H]1O[C@H](CO)[C@H](O)C1O` (stereo not given in full), the “cell viability (log2)” value runs as follows: under setting [17], 0.0269; under setting [18], 0.14; under setting [19], 0.0399; under setting [20], 0.136.
